Targets with a hit are over-represented here; the source holds about 7,900 in all. About 0.6% of all pairs of compound and target were hits. Unmarked numbers belong to inactive results.
What was measured:
Test in all cases: log2 fold change, soluble protein after heating vs DMSO (PISA); higher = thermal stabilisation; K562 cells, 10 uM, 30 min; active = over 0.2 and 3.5 SD of the protein, either way, in both replicates (recomputed)
[1] = compound: CS(=O)(=O)c1ccc(-c2cnc(N)c(C(=O)Nc3ccccc3)n2)cc1
Procedure, shortened: (§1)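 Soluble protein was quantified by TMTpro 16plex LC-MS/MS after channel sums were equalised. It was obtained as the supernatant after 21,000xg for 90 min from pooled aliquots of K562 cells (2×10^6 cells/mL, 10 μM compound, 30 min) heated for 3 min across 48°C-58°C and extracted in PBS with 0.5% NP-40 at 4°C. Thermal stability values are relative to control samples and come from duplicates. They are given as log2 fold changes.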

[2] = compound: C[C@@H](Oc1cc(-c2cnn(C3CCNCC3)c2)cnc1N)c1c(Cl)ccc(F)c1Cl [crizotinib]
Procedure, shortened: as §1

[3] = compound: C[C@@H]1COCCN1C2=NC(=NC(=C2)C3(CC3)S(=O)(=O)C)C4=C5C=CNC5=CC=C4
Procedure, shortened: as §1

[4] = compound: C[C@H](C1=CC=C(C=C1)C(=O)NC2=C3C=CNC3=NC=C2)N
Procedure, shortened: as §1

[5] = compound: C[C@H](Nc1ncnc2nc[nH]c12)c1cc2cccc(Cl)c2c(=O)n1-c1ccccc1 [duvelisib]
Procedure, shortened: as §1

[6] = compound: Cc1cc(Nc2cc(CN3CCOCC3)c3nc(C)c(Cc4ccc(Cl)cc4F)n3n2)n[nH]1 [gandotinib]
Procedure, shortened: as §1

[7] = compound: Cc1cc(Nc2cc(N3CCN(C)CC3)nc(Sc3ccc(NC(=O)C4CC4)cc3)n2)n[nH]1 [tozasertib]
Procedure, shortened: as §1

[8] = compound: Cc1cc(SCc2sc(-c3ccc(C(F)(F)F)cc3)nc2C)ccc1OCC(=O)O
Procedure, shortened: as §1

[9] = compound: Cc1ccc(-n2nc(C(C)(C)C)cc2NC(=O)Nc2ccc(OCCN3CCOCC3)c3ccccc23)cc1 [doramapimod]
Procedure, shortened: as §1

[10] = compound: Cc1ccc(C(=O)N(CCCN)[C@@H](c2nc3cc(Cl)ccc3c(=O)n2Cc2ccccc2)C(C)C)cc1 [ispinesib]
Procedure, shortened: as §1

UniProt Q16795, sequence (Q16795 whole entry, looked up): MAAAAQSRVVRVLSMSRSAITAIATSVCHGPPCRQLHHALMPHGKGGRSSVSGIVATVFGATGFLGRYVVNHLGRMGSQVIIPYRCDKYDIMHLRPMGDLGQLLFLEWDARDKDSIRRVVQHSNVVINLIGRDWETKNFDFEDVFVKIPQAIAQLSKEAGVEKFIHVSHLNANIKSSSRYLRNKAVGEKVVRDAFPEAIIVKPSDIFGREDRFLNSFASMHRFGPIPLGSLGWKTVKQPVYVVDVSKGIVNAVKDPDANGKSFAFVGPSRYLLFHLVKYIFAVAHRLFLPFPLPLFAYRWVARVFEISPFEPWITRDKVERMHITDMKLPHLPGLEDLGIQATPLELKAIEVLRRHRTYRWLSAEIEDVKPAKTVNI
UniProt Q8NBF2, sequence (Q8NBF2 whole entry, looked up): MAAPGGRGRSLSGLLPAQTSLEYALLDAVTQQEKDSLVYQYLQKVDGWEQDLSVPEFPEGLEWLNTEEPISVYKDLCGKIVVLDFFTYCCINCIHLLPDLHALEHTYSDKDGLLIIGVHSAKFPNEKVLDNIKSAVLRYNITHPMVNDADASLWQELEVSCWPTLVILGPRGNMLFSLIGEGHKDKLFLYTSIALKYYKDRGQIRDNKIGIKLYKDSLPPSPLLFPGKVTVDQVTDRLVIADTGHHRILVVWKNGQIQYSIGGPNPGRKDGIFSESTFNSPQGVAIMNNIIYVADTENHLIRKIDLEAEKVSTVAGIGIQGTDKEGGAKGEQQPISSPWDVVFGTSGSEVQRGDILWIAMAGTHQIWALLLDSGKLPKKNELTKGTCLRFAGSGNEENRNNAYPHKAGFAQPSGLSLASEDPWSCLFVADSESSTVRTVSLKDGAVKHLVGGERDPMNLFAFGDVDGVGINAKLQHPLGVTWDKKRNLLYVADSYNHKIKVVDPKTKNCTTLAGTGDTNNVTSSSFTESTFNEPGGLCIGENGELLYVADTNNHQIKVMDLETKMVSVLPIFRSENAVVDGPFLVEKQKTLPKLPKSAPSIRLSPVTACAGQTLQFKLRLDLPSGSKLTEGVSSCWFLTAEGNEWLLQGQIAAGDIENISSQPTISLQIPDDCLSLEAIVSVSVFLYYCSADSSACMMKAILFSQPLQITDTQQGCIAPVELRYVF
UniProt P55209, sequence (P55209 whole entry, looked up): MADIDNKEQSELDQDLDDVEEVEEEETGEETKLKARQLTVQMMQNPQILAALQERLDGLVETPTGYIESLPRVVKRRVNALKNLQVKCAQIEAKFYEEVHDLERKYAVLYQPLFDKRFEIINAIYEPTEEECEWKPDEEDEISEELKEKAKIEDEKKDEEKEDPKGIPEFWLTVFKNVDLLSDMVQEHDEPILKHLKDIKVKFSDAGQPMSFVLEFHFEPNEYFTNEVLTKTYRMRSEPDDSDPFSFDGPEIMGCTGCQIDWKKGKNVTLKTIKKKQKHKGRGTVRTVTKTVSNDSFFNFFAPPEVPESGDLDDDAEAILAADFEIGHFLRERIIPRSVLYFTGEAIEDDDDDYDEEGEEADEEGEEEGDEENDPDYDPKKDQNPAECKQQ
UniProt O95182, sequence (O95182 whole entry, looked up): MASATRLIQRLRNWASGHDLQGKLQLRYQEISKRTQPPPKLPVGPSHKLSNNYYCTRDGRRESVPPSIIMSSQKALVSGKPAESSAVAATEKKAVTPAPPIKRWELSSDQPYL
UniProt Q9H1E3, sequence (Q9H1E3 whole entry, looked up): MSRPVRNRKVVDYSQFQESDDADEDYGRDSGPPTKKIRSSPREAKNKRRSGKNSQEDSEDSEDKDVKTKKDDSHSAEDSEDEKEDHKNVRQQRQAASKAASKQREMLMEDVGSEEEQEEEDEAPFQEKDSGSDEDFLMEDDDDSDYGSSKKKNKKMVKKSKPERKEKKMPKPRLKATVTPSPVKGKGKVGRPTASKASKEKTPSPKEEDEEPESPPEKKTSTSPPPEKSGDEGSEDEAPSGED
UniProt O43847, sequence (O43847 whole entry, looked up): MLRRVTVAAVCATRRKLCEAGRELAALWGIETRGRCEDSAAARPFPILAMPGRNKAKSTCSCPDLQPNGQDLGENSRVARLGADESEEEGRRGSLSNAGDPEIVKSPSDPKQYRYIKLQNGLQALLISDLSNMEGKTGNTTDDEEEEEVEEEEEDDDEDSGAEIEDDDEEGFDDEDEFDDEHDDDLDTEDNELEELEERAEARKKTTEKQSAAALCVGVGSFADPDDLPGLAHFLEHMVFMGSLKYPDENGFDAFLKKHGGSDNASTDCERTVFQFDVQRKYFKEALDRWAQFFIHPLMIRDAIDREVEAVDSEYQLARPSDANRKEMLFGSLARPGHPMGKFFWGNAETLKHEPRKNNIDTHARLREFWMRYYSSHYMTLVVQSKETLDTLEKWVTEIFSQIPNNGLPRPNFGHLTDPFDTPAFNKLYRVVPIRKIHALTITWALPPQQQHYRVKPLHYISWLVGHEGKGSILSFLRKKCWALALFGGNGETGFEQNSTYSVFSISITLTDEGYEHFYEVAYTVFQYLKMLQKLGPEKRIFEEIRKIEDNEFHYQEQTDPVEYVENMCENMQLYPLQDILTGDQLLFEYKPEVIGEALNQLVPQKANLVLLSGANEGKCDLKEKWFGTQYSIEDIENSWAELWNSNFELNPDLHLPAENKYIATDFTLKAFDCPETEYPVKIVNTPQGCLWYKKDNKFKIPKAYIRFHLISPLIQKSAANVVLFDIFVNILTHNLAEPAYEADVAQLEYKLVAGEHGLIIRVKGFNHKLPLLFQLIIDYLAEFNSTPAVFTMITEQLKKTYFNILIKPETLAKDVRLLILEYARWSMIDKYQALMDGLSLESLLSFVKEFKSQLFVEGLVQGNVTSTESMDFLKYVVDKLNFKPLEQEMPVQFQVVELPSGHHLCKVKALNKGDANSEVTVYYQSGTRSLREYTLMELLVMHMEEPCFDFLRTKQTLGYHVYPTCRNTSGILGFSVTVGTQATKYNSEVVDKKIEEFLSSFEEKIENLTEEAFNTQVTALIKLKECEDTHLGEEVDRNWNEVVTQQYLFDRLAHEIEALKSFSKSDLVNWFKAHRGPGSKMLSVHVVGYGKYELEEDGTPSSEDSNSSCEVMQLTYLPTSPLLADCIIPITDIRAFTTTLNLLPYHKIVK
UniProt P35580, sequence (P35580 whole entry, looked up): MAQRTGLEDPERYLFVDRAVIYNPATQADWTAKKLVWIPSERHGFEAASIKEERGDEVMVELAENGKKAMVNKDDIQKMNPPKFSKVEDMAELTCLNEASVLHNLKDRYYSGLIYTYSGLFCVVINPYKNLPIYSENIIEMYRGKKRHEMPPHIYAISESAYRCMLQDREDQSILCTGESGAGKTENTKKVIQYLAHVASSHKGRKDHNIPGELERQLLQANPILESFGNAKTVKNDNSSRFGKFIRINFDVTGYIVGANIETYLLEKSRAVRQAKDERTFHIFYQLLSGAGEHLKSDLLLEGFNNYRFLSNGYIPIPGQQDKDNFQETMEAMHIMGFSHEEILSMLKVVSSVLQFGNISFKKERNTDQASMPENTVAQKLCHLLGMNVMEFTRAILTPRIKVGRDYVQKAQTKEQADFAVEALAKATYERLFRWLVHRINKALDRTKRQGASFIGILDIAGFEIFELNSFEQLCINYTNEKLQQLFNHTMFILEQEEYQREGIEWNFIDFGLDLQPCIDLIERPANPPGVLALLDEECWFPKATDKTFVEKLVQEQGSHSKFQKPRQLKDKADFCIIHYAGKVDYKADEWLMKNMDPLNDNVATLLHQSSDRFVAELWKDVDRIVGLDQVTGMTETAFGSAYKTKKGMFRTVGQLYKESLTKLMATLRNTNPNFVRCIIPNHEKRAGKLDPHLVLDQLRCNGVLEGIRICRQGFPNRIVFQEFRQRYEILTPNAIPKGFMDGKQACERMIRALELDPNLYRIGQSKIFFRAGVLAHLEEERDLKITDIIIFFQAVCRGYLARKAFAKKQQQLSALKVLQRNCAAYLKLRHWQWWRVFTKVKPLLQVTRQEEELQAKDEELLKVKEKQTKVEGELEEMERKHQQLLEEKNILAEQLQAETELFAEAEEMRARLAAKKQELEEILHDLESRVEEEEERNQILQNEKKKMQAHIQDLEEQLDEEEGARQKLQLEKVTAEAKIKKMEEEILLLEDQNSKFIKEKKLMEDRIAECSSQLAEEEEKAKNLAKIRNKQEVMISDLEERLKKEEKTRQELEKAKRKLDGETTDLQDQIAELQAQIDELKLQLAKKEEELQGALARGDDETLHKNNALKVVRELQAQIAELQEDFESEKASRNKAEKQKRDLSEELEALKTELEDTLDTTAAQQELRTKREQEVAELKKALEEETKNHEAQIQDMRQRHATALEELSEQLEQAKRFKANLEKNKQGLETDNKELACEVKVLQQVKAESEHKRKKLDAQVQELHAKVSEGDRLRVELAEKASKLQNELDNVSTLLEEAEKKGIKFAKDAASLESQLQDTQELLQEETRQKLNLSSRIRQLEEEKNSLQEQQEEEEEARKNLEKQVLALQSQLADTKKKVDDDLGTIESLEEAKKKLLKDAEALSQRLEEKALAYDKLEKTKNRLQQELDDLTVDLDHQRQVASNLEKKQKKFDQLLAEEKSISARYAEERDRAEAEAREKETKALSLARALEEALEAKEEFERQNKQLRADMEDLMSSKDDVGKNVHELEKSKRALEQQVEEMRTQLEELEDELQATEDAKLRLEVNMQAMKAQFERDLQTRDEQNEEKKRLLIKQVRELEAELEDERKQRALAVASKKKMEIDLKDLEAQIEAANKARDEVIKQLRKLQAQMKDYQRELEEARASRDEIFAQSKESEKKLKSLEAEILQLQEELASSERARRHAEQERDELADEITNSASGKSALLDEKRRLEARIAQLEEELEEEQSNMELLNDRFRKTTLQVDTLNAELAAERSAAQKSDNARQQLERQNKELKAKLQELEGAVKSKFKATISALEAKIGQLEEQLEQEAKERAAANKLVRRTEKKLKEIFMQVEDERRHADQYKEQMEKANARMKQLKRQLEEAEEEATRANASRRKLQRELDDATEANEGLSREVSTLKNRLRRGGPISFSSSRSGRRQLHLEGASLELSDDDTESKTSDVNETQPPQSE

Row | Target | log2 fold change [1] | log2 fold change [2] | log2 fold change [3] | log2 fold change [4] | log2 fold change [5] | log2 fold change [6] | log2 fold change [7] | log2 fold change [8] | log2 fold change [9] | log2 fold change [10]
1 | MTMR14 (UniProt Q8NCE2) | 0.033 | 0.069 | -0.054 | 0.014 | 0.048 | 0.144 | 0.046 | 0.079 | -0.03 | 0.061
2 | NRDC isoform 2 (UniProt O43847) | 0.034 | -0.065 | 0.054 | -0.034 | 0.008 | -0.029 | 0.02 | 0.089 | -0.036 | -0.022
3 | MMS19 isoform 8 (UniProt Q96T76) | 0.002 | -0.156 | 0.023 | 0.053 | 0.044 | -0.129 | 0.051 | 0.103 | 0.033 | -0.035
4 | NDUFA9 (UniProt Q16795) | 0.007 | -0.139 | 0.079 | 0.022 | 0.006 | -0.115 | -0.038 | 0.052 | -0.031 | -0.122
5 | MRPL47 (UniProt Q9HD33) | 0.039 | 0.019 | -0.087 | 0.261 | -0.076 | 0.625 (active) | 0.033 | 0.095 | 0.11 | -0.237
6 | NRF1 isoform 4 (UniProt Q16656) | 0.03 | 0.071 | 0.275 | -0.107 | 0.053 | -0.125 | 0.074 | 0.017 | -0.003 | -0.004
7 | NDUFS7 (UniProt O75251) | 0.013 | -0.109 | 0.029 | -0.019 | 0.053 | -0.108 | -0.046 | 0.013 | -0.02 | -0.114
8 | MRPS35 (UniProt P82673) | 0.004 | -0.043 | 0.016 | 0.166 | 0.016 | -0.039 | 0.032 | 0.101 | 0.005 | -0.277 (active)
9 | MRPS24 (UniProt Q96EL2) | 0.014 | -0.031 | 0.192 | 0.082 | -0.009 | -0.117 | 0.048 | 0.094 | -0.028 | -0.427 (active)
10 | NCAPG (UniProt Q9BPX3) | 0.029 | -0.031 | 0.034 | 0.034 | 0.073 | -0.144 | 0.115 | 0.071 | -0.077 | -0.01
11 | NHLRC2 (UniProt Q8NBF2) | 0.1 | -0.127 | 0.165 | -0.011 | 0.05 | -0.158 | -0.105 | 0.044 | -0.005 | -0.198
12 | NUDT21 (UniProt O43809) | -0.054 | 0.039 | -0.031 | -0.209 (active) | -0.01 | -0.059 | 0.013 | 0.039 | 0.007 | 0.116
13 | NA, A0A096LPI6 | -0.014 | 0.079 | 0.03 | -0.015 | 0.018 | 0.04 | -0.034 | -0.051 | -0.038 | 0.047
14 | NAP1L1 (UniProt P55209) | 0.018 | -0.025 | -0.122 | -0.021 | 0.068 | -0.09 | 0.045 | -0.016 | 0.009 | 0.04
15 | MYH10 isoform 3 (UniProt P35580) | -0.013 | -0.038 | 0.056 | -0.026 | 0.023 | -0.004 | -0.009 | 0.013 | 0.009 | 0.01
16 | NSDHL (UniProt Q15738) | 0.04 | 0.314 (active) | 0.045 | -0.105 | 0.024 | 0.239 | 0.083 | 0.058 | 0.22 (active) | -0.016
17 | NOP2 isoform 4 (UniProt P46087) | 0 | -0.127 | -0.25 | 0.673 | -0.166 | 0.231 | 0.084 | -0.022 | 0.219 | 0.163
18 | NCAPH (UniProt Q15003) | 0.049 | 0.013 | -0.017 | 0.072 | 0.024 | -0.11 | 0.102 | 0.081 | 0.006 | -0.064
19 | MYL12B (UniProt O14950) | -0.016 | -0.004 | 0.019 | -0.32 (active) | 0.088 | 0.058 | 0.005 | -0.003 | 0.025 | 0.097
20 | NUCKS1 (UniProt Q9H1E3) | -0.147 | 0.274 (active) | -0.133 | 0.029 | 0.005 | 0.001 | -0.064 | -0.089 | -0.03 | 0.168
21 | NDUFA7 (UniProt O95182) | -0.004 | -0.103 | 0.02 | 0.039 | 0.012 | -0.12 | -0.101 | 0.07 | -0.041 | -0.118
22 | MRPS31 (UniProt Q92665) | 0.063 | 0.024 | 0.027 | 0.199 | 0.005 | 0.121 | -0.015 | 0.073 | 0 | -0.28 (active)
23 | MON2 isoform 5 (UniProt Q7Z3U7) | 0.044 | -0.065 | 0.081 | 0.033 | 0.173 | -0.105 | 0.011 | 0.171 | 0.077 | -0.055
24 | MKRN2 (UniProt Q9H000) | -0.035 | -0.094 | -0.077 | 0.117 | -0.111 | 0.221 | 0.085 | 0.076 | -0.005 | -0.161
25 | MRPS6 (UniProt P82932) | -0.038 | -0.076 | 0.117 | 0.085 | -0.002 | -0.016 | 0.022 | 0.081 | 0.048 | -0.208
26 | MRPS2 (UniProt Q9Y399) | -0.043 | 0.078 | 0.032 | 0.048 | -0.003 | -0.117 | 0.027 | 0.022 | -0.049 | -0.352 (active)
27 | OSBPL8 (UniProt Q9BZF1) | 0.019 | -0.179 | -0.043 | 0.219 | -0.207 | -0.105 | 0.089 | 0.103 | 0.078 | -0.433

— the supplement of paper PMC10849652
